Inconclusive results are not listed. Activity calls are given as the source filed them. The call rests on the fitted dose curve; in most records, active means well fitted curve in the direction sought with a large enough effect; inconclusive means small, poorly fitted or top-dose-only effect, or another doubt; inactive means no such curve, though single readings can be large; an effect the other way counts as inactive or inconclusive. *1 amine or outer side, *2 acyl side, *3 side chain or, on linkers, in order; H or OH if unused. Where a SMILES comes first, the peptide text is derived from it. Bridges are numbered along the chain shown (N, C = ends). [ ]: non-standard residue; d: D form. The star is where a group is joined. ξ: configuration not given here. ξhTyr(3S-OH,4S-OH,3'-OSO3H) = NC(C(=O)O)[C@H](O)[C@@H](O)c1ccc(O)c(OS(=O)(=O)O)c1; Orn(4R-OH,5R-OH) = O=C([C@H](C[C@@H](O)[C@@H](O)N[*:3])N[*:1])[*:2]; X2 = CCCCCOc1ccc(-c2cc(-c3ccc(C(=O)*)cc3)no2)cc1; X3 = C[C@H]1CN([*:1])C(C(=O)[*:2])[C@H]1O; ξGln(3R-OH) = NC(=O)C[C@@H](O)C(N)C(=O)O; ξPro(4R-OH) = O=C(O)C1C[C@@H](O)CN1; ξThr(3R) = C[C@@H](O)C(N)C(=O)O
How the values were obtained:
[1] = system: HACAT; experiment: qHTS assay to identify novel small-molecules to repurpose for Merkel cell carcinoma treatment (AID 1296009); details: MCC and control cell lines, CellTiter-Glo viability, 72 h; at 44.8 µM (top of the series) unless noted; further: nearly all actives have a fitted effect of over 60% in size
Method in brief: (§1)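 Dose-response viability screen; 72 hr exposure at 37 degree celsius; CellTiter-Glo added, 10 min room temperature, luminescence read; RLUs scaled between no-cell and DMSO wells.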

[2] = system: C33A; experiment: Primary qHTS to identify gynecologic anti-cancer compounds using libraries of approved drugs and bioactive compounds (AID 1345084); details: Gynecologic cancer cell panel viability, ATPlite luminescence, 48 h; series mostly up to 57.5 µM; further: nearly all actives have a fitted effect of over 55% in size
Method in brief: (§2)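 Cell viability after 48 h drug treatment, ATPlite luminescence readout; five doses.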

[3] = system: CASKI; experiment: as above; details: Gynecologic cancer cell panel viability, ATPlite luminescence, 48 h; series mostly up to 57.5 µM
Method in brief: as §2

[4] = system: Es-2; experiment: as above; details: Gynecologic cancer cell panel viability, ATPlite luminescence, 48 h; series mostly up to 57.5 µM
Method in brief: as §2

[5] = system: HeLa; experiment: as above; details: Gynecologic cancer cell panel viability, ATPlite luminescence, 48 h; series mostly up to 57.5 µM
Method in brief: as §2

[6] = system: Hek293T; experiment: as above; details: Gynecologic cancer cell panel viability, ATPlite luminescence, 48 h, control line for the selectivity index; series mostly up to 57.5 µM
Method in brief: as §2

[7] = system: JEG-3; experiment: as above; details: Gynecologic cancer cell panel viability, ATPlite luminescence, 48 h; series mostly up to 57.5 µM
Method in brief: as §2

[8] = system: OV90; experiment: as above; details: Gynecologic cancer cell panel viability, ATPlite luminescence, 48 h; series mostly up to 57.5 µM
Method in brief: as §2

[9] = system: PA-1; experiment: as above; details: Gynecologic cancer cell panel viability, ATPlite luminescence, 48 h; series mostly up to 57.5 µM
Method in brief: as §2

[10] = system: SKOV3; experiment: as above; details: Gynecologic cancer cell panel viability, ATPlite luminescence, 48 h; series mostly up to 57.5 µM
Method in brief: as §2

[11] = system: Tov-21-G; experiment: as above; details: Gynecologic cancer cell panel viability, ATPlite luminescence, 48 h; series mostly up to 57.5 µM
Method in brief: as §2

[12] = system: Tov112D; experiment: as above; details: Gynecologic cancer cell panel viability, ATPlite luminescence, 48 h; series mostly up to 57.5 µM
Method in brief: as §2

[13] = system: CAOV3; experiment: as above; details: Gynecologic cancer cell panel viability, ATPlite luminescence, 48 h; series mostly up to 57.5 µM
Method in brief: as §2

[14] = system: HEK293T; experiment: qHTS assay to identify novel small-molecules to repurpose for Merkel cell carcinoma treatment (AID 1296009); details: MCC and control cell lines, CellTiter-Glo viability, 72 h; at 44.8 µM (top of the series) unless noted; further: nearly all actives have a fitted effect of over 60% in size
Method in brief: as §1

Measured: Potency

CN(C)c1ccc(C2O[C@@H](c3ccccc3)C[C@H](c3ccccc3)O2)cc1 (some centres undefined)
not listed: [13] | [14]
inactive: all other assays above

CC(=O)OC[C@]12[C@H](OC(C)=O)[C@H](OC(=O)c3ccccc3)[C@@H]3[C@@H](OC(C)=O)[C@]1(OC3(C)C)[C@H](C)C[C@H](OC(=O)c1ccccc1)[C@@H]2OC(=O)c1ccccc1
inactive: [1] inactive [at 17.4 µM] | [2] | [3] | [4] | [5] | [6] | [7] | [8] | [9] | [10] | [11] | [12]

CC(=O)O[C@@H]1CC2C(C)(C)C(=O)C=C[C@]2(C)C2CC[C@]3(C)C(=CC(=O)[C@@H]3c3ccoc3)[C@@]21C (some centres undefined)
inactive: [1] inactive [at 17.4 µM] | [2] | [13] | [3] | [4] | [5] | [6] | [7] | [9] | [10] | [11] | [12]

CCCCCOc1ccc(-c2cc(-c3ccc(C(=O)N[C@H]4C[C@@H](O)[C@@H](O)NC(=O)C5[C@@H](O)[C@@H](C)CN5C(=O)C([C@H](O)CC(N)=O)NC(=O)C([C@H](O)[C@@H](O)c5ccc(O)c(OS(=O)(=O)O)c5)NC(=O)C5C[C@@H](O)CN5C(=O)C([C@@H](C)O)NC4=O)cc3)no2)cc1 (stereo partly drawn) (X2-[Orn(4R-OH,5R-OH)][ξThr(3R)][ξPro(4R-OH)][ξhTyr(3S-OH,4S-OH,3'-OSO3H)][ξGln(3R-OH)][X3]; lactam 1-C)
inactive: [1] inactive [at 17.4 µM] | [2] | [13] | [4] | [5] | [6] | [7] | [8] | [9] | [10] | [11] | [12]

Cc1cc(C(=O)N2Cc3cnn(C)c3Nc3ccccc32)ccc1CNC(=O)N1CCN(Cc2cc(O)cc(O)c2)CC1
not listed: [10] | [13] | [14]
inactive: all other assays above

CCC(C)/C=C(C)/C=C/C1=CC2=C(Cl)C(=O)C(C)(OC(C)=O)C(=O)C2=CN1C(CCCN=C(N)N)C(=O)O (centres undefined)
inactive: [1] inactive [at 17.4 µM] | [2] | [3] | [4] | [5] | [7] | [8] | [10] | [11] | [12]

C[C@@H]1[C@H]2[C@H](O[C@@H]3O[C@H](CO)[C@@H](O)[C@H](O)[C@H]3O)OC=C(C(=O)O)[C@H]2C[C@@H]1OC(=O)/C=C/c1ccc(O)cc1
inactive: [14] inactive [at 17.4 µM] | [2] | [13] | [3] | [4] | [5] | [6] | [7] | [8] | [9] | [11] | [12]

CC(C)C1(O)NC(=O)C(CC2(O)c3ccccc3N3C(=O)C(C)(C)NC32)n2c1nc1ccccc1c2=O (centres undefined)
inactive: [14] inactive [at 17.4 µM] | [2] | [13] | [3] | [4] | [5] | [6] | [7] | [8] | [10] | [11] | [12]

C=C1[C@H](OC(C)=O)[C@H]2[C@@H](OC(=O)c3ccccc3)[C@@H](C)C[C@]2(O)[C@@H](OC(C)=O)[C@H](C)/C=C/C(C)(C)C(=O)[C@H](OC(C)=O)[C@H]1OC(C)=O
inactive: [1] inactive [at 17.4 µM] | [13] | [4] | [5] | [6] | [7] | [8] | [9] | [10] | [11] | [12]

O=C(OC[C@H]1O[C@H](O[C@H]2CO[C@H](CO)[C@@H](O)[C@@H]2O)[C@H](O)[C@@H](O)[C@H]1O)c1ccccc1
inactive: [14] inactive [at 17.4 µM] | [2] | [13] | [3] | [4] | [5] | [6] | [7] | [8] | [9] | [11] | [12]

C/C=C(/C)C(=O)OC1C2OC2C2(CO2)C2C3OC(=O)C(C)C3CCC12C (centres undefined)
not listed: [1] | [10]
inactive: all other assays above

C[C@@H]1C(=O)O[C@H](C)[C@H]1C[C@@H](O)[C@](C)(O)[C@H]1CC[C@@]2(O)C3=CC(=O)[C@@H]4C[C@@H](O)[C@@H](O)C[C@]4(C)C3CC[C@]12C (some centres undefined)
inactive: [14] inactive [at 17.4 µM] | [2] | [13] | [3] | [4] | [5] | [6] | [7] | [8] | [10] | [11] | [12]

COC(=O)CCC1(C)C(C(C)(C)O)C(O)CC2(C)Oc3c(C)c4c(c(OC)c3CC21)C(=O)OC4 (centres undefined)
inactive: [14] inactive [at 17.4 µM] | [2] | [13] | [3] | [4] | [5] | [6] | [7] | [8] | [9] | [10] | [12]

CC1CCC23COC(=O)C2=CC(O)CC3C1(C)CCc1ccoc1 (centres undefined)
not listed: [1] | [10]
inactive: all other assays above

Source: PubChem BioAssay (NCATS)
